Most compounds without a hit are left out; they make up all but 5.7% or so of the library.
Fluor 339 460: intrinsic fluorescence of library compounds, ex339/em460 – biochemical, MLSMR library, data from DPM-DC assay, artefact control, profiling panel | compound autofluorescence, ex339/em460 nm, NADH buffer; stronger effect = higher value; 1 = no-compound wells, NADH background | fluorescence fold increase at 10 µM | actives 5.5% (n = 65,000) | AID 709;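 active means at 10 µM, mean starting fluorescence two-fold or more over control wells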;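 further: signal is the first read of a kinetic run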
Cdc25B inh: inhibitors of human Cdc25B phosphatase; recombinant Cdc25B, OMFP fluorescence Ex485/Em525; inhibition, %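 (compounds tested at 10 µM final in the well)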; actives 0.1% (n = 65,000); AID 368; in the data active means inhibition above about 50%
NADH coupling: inhibitors of enzymes used to reach an NAD/NADH endpoint | coupled PK/LDH NADH assays, four targets | IC50, µM (series often up to 10 µM), inactives show at the highest dose inhibition | AID 774 | actives 0.02% (n = 65,000);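 active means single-dose screening hits from any of four coupled enzyme assays that gave an IC50 when retested across doses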;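 further: the DPM-DC format reads NADH fluorescence rather than 340 nm absorbance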
DUSP1 inh: human dual specificity phosphatase 1 inhibition; recombinant MKP-1, OMFP hydrolysis fluorescence; inhibition, %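 (compounds tested at a single concentration somewhere between 10 and 100 µM)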; actives 0.15% (n = 65,000); AID 374;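 active means inhibition above about 50%, limit read from the data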;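 further: 0% = DMSO max control wells and 100% = wells with enzyme stopped by NaOH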
Target sequence (P28562 whole entry, looked up): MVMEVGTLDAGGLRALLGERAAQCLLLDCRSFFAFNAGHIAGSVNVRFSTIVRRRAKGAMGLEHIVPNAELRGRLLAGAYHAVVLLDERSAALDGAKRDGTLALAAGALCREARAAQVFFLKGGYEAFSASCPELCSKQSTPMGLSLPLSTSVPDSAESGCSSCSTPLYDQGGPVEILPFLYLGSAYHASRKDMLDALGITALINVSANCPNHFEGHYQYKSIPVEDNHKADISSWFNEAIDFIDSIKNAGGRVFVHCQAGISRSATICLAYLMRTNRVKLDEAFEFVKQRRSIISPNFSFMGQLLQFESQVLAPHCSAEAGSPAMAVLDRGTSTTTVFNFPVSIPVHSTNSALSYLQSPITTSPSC
Hsp90 inh: displaces geldanamycin probe from tumor Hsp90; NCI-N417 lysate Hsp90, Cy3B-geldanamycin FP displacement; inhibition, % at 30 µM; AID 429; actives 0.35% (n = 64,000); P07900;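 active means inhibition above 50%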;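 further: 0% = tracer plus lysate wells and 100% = tracer alone without lysate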
Abs 340nm: compounds absorbing at 340 nm; compound absorbance at 340 nm, fold over control; fold change at 10 µM; 65,000 tested, under 10 active;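 active means at 10 µM dose, initial 340 nm absorbance at least 2 fold that of control wells; inactive means change under 2 fold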;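 further: initial absorbance extrapolated from kinetic A340 decline of NADH oxidation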
Redox 05 DTT: redox cycling H2O2 generation, Cdc25B counter-screen | shares compounds with Cdc25B inh | EC50, µM | actives 50% (n = 30) | cell-free redox cycling H2O2 generation, 0.5 mM DTT | AID 682; in the data active means EC50 below about 30 µM
Redox H2O2 1DTT: counter-screen for Cdc25B probes: redox cycling H2O2 in 1 mM DTT | 30 tested, under 10 active | cell-free redox cycling H2O2 generation | shares compounds with Cdc25B inh | EC50, µM; in the data active means EC50 below about 50 µM
Redox H2O2: redox cycling H2O2 generation, MKP probe counter-screen; 60 tested, under 10 active; DTT, phenol red/HRP; EC50, µM; shares compounds with DUSP1 inh; call rule not given here
Starred values were filed as active, the others as inactive; . = no result shown.

SMILES | Fluor 339 460 | Cdc25B inh | NADH coupling | DUSP1 inh | Hsp90 inh | Abs 340nm | Redox 05 DTT | Redox H2O2 1DTT | Redox H2O2
CCC(C)(C)NC(=O)CN(C(=O)CNS(=O)(=O)c1ccc(C)cc1)c1ccc2c(c1)OCCO2 | 1.01 | -11.4 | 8.0% | 12.0 | -1.1 | 0.99 | . | . | .
CN(C)c1nc(SCCOC(=O)Nc2ccccc2)nc(N(C)C)n1 | 1.08 | 3.3 | 4.0% | -3.3 | -0.7 | 0.99 | . | . | .
COc1ccc(-c2nnc(N)s2)cc1 | 1.2 | 0.5 | 5.0% | 3.4 | 0.2 | 1.04 | . | . | .
Cc1ccc2c(c1)C1C=CCC1C(C(=O)O)N2 (configuration not stated) | 1.1 | 51.4* | 1.0% | 20.0 | -24.6 | 1.04 | >50 | >50 | .
COc1cccc(-c2nc(Cc3ccc(OC)c(OC)c3)no2)c1 | 1.1 | -8.1 | 5.0% | 5.4 | -4.2 | 1 | . | . | .
CCOC(=O)CNC(=O)CNC(=O)c1ccc(OC)cc1 | 1.03 | 6.0 | 1.0% | -1.7 | 2.4 | 1.02 | . | . | .
Nc1cccc2cnccc12 | 1.14 | 81.3* | 5.0% | 6.4 | 63.3* | 0.99 | >50 | >50 | .
COc1cccc(C(=O)Cn2c(=O)n(CC3CCCO3)c(=O)c3ccccc32)c1 (configuration not stated) | 1.06 | 9.6 | 0.0% | 19.0 | -0.2 | 1.04 | . | . | .
CCc1ccc2[nH]c(=O)c(CN(CCCN3CCOCC3)C(=O)Nc3ccccc3)cc2c1 | 1.35 | -6.7 | 5.0% | 4.3 | -7.5 | 1.02 | . | . | .
O=C(NCc1ccccc1)C1CC2CCCC(C1)C2=O (configuration not stated) | 1.06 | -6.5 | 2.0% | 14.2 | -1.6 | 1.06 | . | . | .
[O-]/[N+](=C\c1ccc(OC(F)F)cc1)c1ccccc1 | 1.03 | 72.8* | 6.0% | 64.9* | 1.6 | 1.11 | >50 | >50 | >50
Cc1cc(OCC(=O)N(C)C)c2c(-c3ccccc3)cc(=O)oc2c1 | 1.41 | -19.0 | 13.0% | 13.9 | -1.7 | 1.11 | . | . | .
Cc1c(N=c2c(=O)c3ccccc3c2=O)c(=O)n(-c2ccccc2)n1C | 1.02 | 98.4* | 6.0% | 88.2* | 80.0* | 1.07 | 13.2* | 41.4* | >50
COc1ccc2noc3c2c1C(=O)c1ccccc1-3 | 1.05 | 96.6* | 7.0% | 79.2* | 38.8 | 1 | 26.8* | >50 | >50
CC(=O)Nc1cc(OC(C)=O)c2nonc2c1OC(C)=O | 1.24 | 100.4* | 5.0% | -17.0 | 91.1* | 1.05 | 3.89* | 13.6* | .
CS(=O)(=O)N(CC(=O)N1CCCCCC1)c1ccc(Br)cc1 | 1.04 | -0.3 | 1.0% | -9.1 | -2.8 | 0.99 | . | . | .
Cc1nc(-c2ccc3c(c2)OCO3)cs1 | 1.07 | -9.5 | 6.0% | -2.0 | . | 0.99 | . | . | .
Cc1cccc(N2CCN(C(=O)Cc3c(C(=O)O)[nH]c4ccc(Cl)cc34)CC2)c1C | 0.81 | 1.5 | 11.0% | 52.6* | -3.8 | 1.01 | . | . | >50
O=C(Nc1ccccc1)c1ccc2nc(-c3ccco3)c(-c3ccco3)nc2c1 | 2.56* | 44.7 | 10.0% | 59.3* | -20.1 | 1.05 | . | . | >50
Cc1ccnc(NC(=O)CCC(=O)N(CC(=O)NCC2CCCO2)Cc2ccc(F)cc2)c1 (configuration not stated) | 1.07 | 4.7 | 10.0% | -8.9 | 0.1 | 0.97 | . | . | .
Cc1ccc(-c2csc(NC(=O)c3ccno3)n2)cc1 | 1.04 | 23.5 | 0.0% | 53.1* | -12.9 | 1.1 | . | . | >50
O=C1C(C2=C(O)c3ccccc3C2=O)=Nc2ccccc21 | 0.96 | 23.3 | 7.0% | 91.2* | 57.5* | 0.98 | . | . | >50
COc1ccc(-c2cc3nc(C4CCN(C(=O)OC(C)(C)C)CC4)c(C(=O)O)cn3n2)cc1 | 2.67* | -4.2 | 15.0% | 64.6* | -0.1 | 1.07 | . | . | >50
N#Cc1c(NC(=O)c2ccc(Br)o2)n(-c2ccccc2)c2nc3ccccc3nc12 | 3.02* | 8.4 | 3.0% | 22.7 | 43.9 | 1 | . | . | >50
COc1cccc2c1NC(C(=O)O)C1CC=CC21 (configuration not stated) | 1.54 | 50.9* | 2.0% | 42.2 | -26.3 | 1.02 | >50 | >50 | .

Assay outcomes (PubChem)
